Test results published in PubChem BioAssay.
Unmarked numbers belong to inactive results. Calls of active or inactive are those of the source.

experiment: PSAC antagonists in infected red cells, primary screen, cell-based, P. falciparum Indochina, OD700, 1 h (AID 1154); conditions: P. falciparum Indochina infected RBC osmotic lysis, higher = more signal, called active from +8 up or from −8 down

Structure (SMILES)	z-score
CC(C)Cc1ccc(CN2CC[C@@H](NC(=O)Nc3ccccc3)C2)cc1	1.96
COC(=O)[C@@]1(Cc2ccc(F)cc2)[C@H]2c3cc(C(=O)N4CCCC4)n(CCN4CNCC4=O)c3C[C@H]2CN1C(=O)c1ccccc1	1.85
COC(=O)[C@@]1(Cc2ccccc2)[C@@H]2C(=CC(=O)[C@H]2CC(=O)C(=O)N(C)C)CN1C(=O)c1ccccc1	4.6
C=CCC(OC(C)=O)[C@@H]1[C@@H](N(Cc2ccc(-c3ccccc3)cc2)C(=O)Cc2ccc(F)cc2)c2cc(OCCCO)ccc2N1C(=O)Cc1ccc(OC)cc1 (stereo not given in full)	3.94
COc1ccc([Si](C)(C)[C@@H]2[C@@H](CCn3cc([C@H](O)c4ccccc4)nn3)O[C@]3(C(=O)N(Cc4ccc(N5CCC5=O)cc4)c4ccccc43)[C@H]2C)cc1	18.8 (active)
C=C(C)[C@@H]1CC=C(C(O)C2C=CC3C(=O)N(c4ccccc4)C(=O)C3N2Nc2ccccc2F)CC1 (stereo not given in full)	0.19
Cc1ccc(S[C@]2(C(=O)O)CC(=O)N(Cc3ccccc3Cl)[C@@H]2c2ccc(CO)cc2I)cc1	8.88 (active)
O=C1C2C=CC(C(O)c3ccccc3)N(Nc3ccccc3F)C2C(=O)N1c1ccccc1 (stereo not given)	7.12
[N-]=[N+]=NCc1ccccc1[C@@H]1OC(c2ccc(OCCCO)cc2)=N[C@]1(CCS(=O)(=O)c1ccccc1)C(=O)NCC(O)CO (stereo not given in full)	24.8 (active)
COC(=O)c1c(CC[C@@H](CO)NC(=O)N[C@H](Cn2cc(C3(O)CCCCC3)nn2)C(C)C)oc(C(C)=O)c1C(=O)OC	1.45
